Test results published in PubChem BioAssay (NCATS).
Where “and” joins values, the source holds several entries; their conditions need not be identical. Identical values can stand only once. Inconclusive results are not listed. Calls of active or inactive are those of the source. The call rests on the fitted dose curve; in most records, active means well fitted inhibition curve with a large enough effect in the signal ratio, with a control signal flat (not every such curve was filed as active); inconclusive means small, poorly fitted or top-dose-only effect, or effect the other way, or a change in a side signal; inactive means flat fitted curve, though single readings scatter; the % refers to the signal ratio.

Molecular target: Thyroid hormone receptor beta (Homo sapiens) (UniProt P10828)
Sequence (P10828 whole entry, looked up): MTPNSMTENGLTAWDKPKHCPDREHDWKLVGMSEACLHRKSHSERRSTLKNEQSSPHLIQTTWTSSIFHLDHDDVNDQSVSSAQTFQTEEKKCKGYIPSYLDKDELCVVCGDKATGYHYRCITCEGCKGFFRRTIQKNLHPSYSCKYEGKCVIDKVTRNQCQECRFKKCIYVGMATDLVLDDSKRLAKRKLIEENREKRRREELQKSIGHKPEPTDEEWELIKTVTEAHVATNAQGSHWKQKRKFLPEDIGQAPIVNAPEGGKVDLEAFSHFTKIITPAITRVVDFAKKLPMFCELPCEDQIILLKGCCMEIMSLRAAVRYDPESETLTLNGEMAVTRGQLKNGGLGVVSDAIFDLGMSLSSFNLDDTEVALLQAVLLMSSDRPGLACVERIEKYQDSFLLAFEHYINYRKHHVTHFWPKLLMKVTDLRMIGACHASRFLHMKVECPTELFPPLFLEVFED
Experiment: qHTS assay for small molecule antagonists of thyroid hormone receptor beta signaling (AID 588547);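 further: cells stimulated with 0.4 nM T3 agonist during compound exposure; series mostly up to about 77 µM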
Conditions: TR-UAS-bla HEK293, beta-lactamase ratio, antagonist mode, 18 h
Text: NIH Chemical Genomics Center [NCGC] U.S. Environmental Protection Agency [EPA] National Institutes of Environmental Health Sciences [NIEHS] National Toxicology Program [NTP] NCGC Assay Overview Thyroid hormone receptor (TR) belongs to nuclear hormone receptor superfamily. There are two subtypes for TR: TR-alpha and TR-beta. TR-beta plays a major role in regulating plasma cholesterol levels and it mediates the biological activities of thyroid hormone. Screening environmental chemicals on TR-beta signaling will provide important information for the mechanism of compound action.
NCGC Assay Protocol Summary Using a beta-lactamase reporter-gene under control of the TR response element, a cell-based assay [GeneBLAzer TR-UAS-bla-GripTite assay developed by Invitrogen] was used to measure TR-beta signaling in antagonist mode. TR-UAS-bla-GripTite HEK 293 cells were used with assay medium containing 2% charcoal/dextran FBS, 0.1 mM NEAA and 1 mM sodium pyruvate. The assay was performed in clear bottom black Greiner 1536-well plates. Library compounds were measured for their ability to inhibit the reporter gene activity. Compounds were screened in a titration series in 1536-well format. The fluorescence intensity (405 nm excitation, 460/530 nm emission) was measured using an EnVision plate reader. […] Concentration-response titration points for each compound were fitted to the Hill equation yielding concentrations of half-maximal inhibition (IC50) and maximal response (efficacy) values. qHTS protocol for TR-beta beta-lactamase assay in antagonist mode [Step] [Parameter] [Value] [Description] 1. Reagent; 5 uL; 2500 cells/well 2. Incubation; 37 C for 4 hrs 3. Compounds; 23 nL; 0.59 nM to 92 uM 4. Controls (DMSO); 23 nL 5. Agonist (Stimulator); 1uL; T3 at 0.4nM (final) concentrations 6. Incubation; 37 C for 18 hrs 7. Detection reagent; 1 uL of CCF4-dye 8. Incubation; RT for 2 hrs 9. Detection; Fluorescence; Envision plate reader
On the % scale 0 is the no-effect control and ±100 the full control effect.

Q: With `Nc1ccc(Br)cc1` as the molecule, how does the activity change % (negative = inhibition) read?
A: The activity change % (negative = inhibition) was -8.18% (inactive).

Q: How did the activity change % (negative = inhibition) turn out when `N#Cc1c(Cl)cccc1Cl` was run?
A: The activity change % (negative = inhibition) was -4.17% (inactive).

Q: With `O=[N+]([O-])c1ccc(Cl)c(Cl)c1` as the molecule, how does the activity change % (negative = inhibition) read?
A: Its activity change % (negative = inhibition) is -4.24% (inactive).

Q: How did the activity change % (negative = inhibition) turn out when `Oc1ccc(Cl)cc1Cl` was run?
A: The activity change % (negative = inhibition) was 16.9% (inactive) and -6.49% (inactive).

Q: `O=NN(CCO)CCO` was tested. Which activity change % (negative = inhibition) did it give?
A: The activity change % (negative = inhibition) was -10.8% (inactive).

Q: `CNC(=O)N(C)c1nnc(C(C)(C)C)s1` was tested. Which activity change % (negative = inhibition) did it give?
A: The activity change % (negative = inhibition) was -7.26% (inactive).

Q: For `Clc1cc(Cl)c(-c2cc(Cl)c(Cl)cc2Cl)cc1Cl`, which activity change % (negative = inhibition) is on record?
A: The activity change % (negative = inhibition) was -3% (inactive) and 18.9% (inactive).

Q: `COC(=O)NC(=S)Nc1ccccc1NC(=S)NC(=O)OC` was tested. Which activity change % (negative = inhibition) did it give?
A: Its activity change % (negative = inhibition) is 1.37% (inactive) and 13.1% (inactive).

Q: How did the activity change % (negative = inhibition) turn out when `NC(=S)Nc1ccccc1` was run?
A: Its activity change % (negative = inhibition) is -7.36% (inactive) and -1.01% (inactive) and 3.6% (inactive).

Q: `ClC(Cl)(Cl)c1ccccc1` was tested. Which activity change % (negative = inhibition) did it give?
A: The activity change % (negative = inhibition) was -2.31% (inactive) and -2.68% (inactive).

Q: How did the activity change % (negative = inhibition) turn out when `CCN(CC)c1ccccc1` was run?
A: The activity change % (negative = inhibition) was -7.69% (inactive).

Q: With `CCCCSP(=O)(SCCCC)SCCCC` as the molecule, how does the activity change % (negative = inhibition) read?
A: The activity change % (negative = inhibition) was -17.4% (inactive).

Q: With `[O-][Br+2]([O-])O` as the molecule, how does the activity change % (negative = inhibition) read?
A: The activity change % (negative = inhibition) was 6.91% (inactive) and -5.45% (inactive).

Q: For `O=C(Cl)C(Cl)(Cl)Cl`, which activity change % (negative = inhibition) is on record?
A: The activity change % (negative = inhibition) was -5.79% (inactive).

Q: How did the activity change % (negative = inhibition) turn out when `CC(COc1ccc(Oc2ccccc2)cc1)Oc1ccccn1` (stereo not given) was run?
A: The activity change % (negative = inhibition) was 4.1% (inactive) and -8.02% (inactive).

Q: With `Cc1ccc2ccccc2c1` as the molecule, how does the activity change % (negative = inhibition) read?
A: The activity change % (negative = inhibition) was 0.181% (inactive).

Q: Which activity change % (negative = inhibition) does the source give for `CC(O)CCl` (stereo not given) here?
A: The activity change % (negative = inhibition) was -4.17% (inactive).

Q: For `O=S1OCC2C(CO1)C1(Cl)C(Cl)=C(Cl)C2(Cl)C1(Cl)Cl` (stereo not given), which activity change % (negative = inhibition) is on record?
A: The activity change % (negative = inhibition) was -1.54% (inactive).

Q: `COc1ccc(C=O)cc1OC` was tested. Which activity change % (negative = inhibition) did it give?
A: The activity change % (negative = inhibition) was 2.18% (inactive) and 12.7% (inactive).

Q: How did the activity change % (negative = inhibition) turn out when `C=C(C)C#N` was run?
A: The activity change % (negative = inhibition) was -13.7% (inactive) and -1.19% (inactive).

Q: `CCc1cccc(CC)c1N(COC)C(=O)CCl` was tested. Which activity change % (negative = inhibition) did it give?
A: Its activity change % (negative = inhibition) is -17.8% (inactive) and -7.56% (inactive).

Q: How did the activity change % (negative = inhibition) turn out when `CC(=O)[O-].CC(=O)[O-].O.O.O.[Pb+2]` was run?
A: The activity change % (negative = inhibition) was -0.227% (inactive).

Q: With `CCCSC(=O)Cl` as the molecule, how does the activity change % (negative = inhibition) read?
A: The activity change % (negative = inhibition) was -14.3% (inactive).

Q: `C[C@H]1CCCC(=O)CCC/C=C/c2cc(O)cc(O)c2C(=O)O1` was tested. Which activity change % (negative = inhibition) did it give?
A: Its activity change % (negative = inhibition) is -19.1% (inactive) and -18.2% (inactive).

Q: `CN=C=S` was tested. Which activity change % (negative = inhibition) did it give?
A: Its activity change % (negative = inhibition) is -1.38% (inactive) and -7.2% (inactive).

Q: Which activity change % (negative = inhibition) does the source give for `BrCCBr` here?
A: Its activity change % (negative = inhibition) is -9.28% (inactive).

Q: How did the activity change % (negative = inhibition) turn out when `C=C(C)C(=O)OCC1CO1` (stereo not given) was run?
A: Its activity change % (negative = inhibition) is 6.72% (inactive).

Q: How did the activity change % (negative = inhibition) turn out when `C=CCOC(=O)c1ccccc1N` was run?
A: Its activity change % (negative = inhibition) is -21.1% (inactive).

Q: `c1ccc(-c2ccccc2)cc1` was tested. Which activity change % (negative = inhibition) did it give?
A: The activity change % (negative = inhibition) was -3.07% (inactive) and -0.354% (inactive).

Q: With `ClC1=C(Cl)C2(Cl)C3C4CC(C5OC45)C3C1(Cl)C2(Cl)Cl` (stereo not given) as the molecule, how does the activity change % (negative = inhibition) read?
A: Its activity change % (negative = inhibition) is -28.8% (inactive).

Q: Which activity change % (negative = inhibition) does the source give for `O=C(Cl)/C=C/C(=O)Cl` here?
A: The activity change % (negative = inhibition) was 2.64% (inactive).

Q: For `C=CC(=O)OCC`, which activity change % (negative = inhibition) is on record?
A: The activity change % (negative = inhibition) was -5% (inactive).

Q: How did the activity change % (negative = inhibition) turn out when `ClC1=C(Cl)C2(Cl)C3C4C=CC(C4)C3C1(Cl)C2(Cl)Cl` (stereo not given) was run?
A: Its activity change % (negative = inhibition) is -26.2% (inactive).

Q: How did the activity change % (negative = inhibition) turn out when `COc1ccc(N)cc1` was run?
A: The activity change % (negative = inhibition) was 8.16% (inactive) and -11.7% (inactive).

Q: How did the activity change % (negative = inhibition) turn out when `C1CCC2CCCCC2C1` (stereo not given) was run?
A: Its activity change % (negative = inhibition) is 10.1% (inactive).

Q: How did the activity change % (negative = inhibition) turn out when `c1ccc2c(c1)CCCC2` was run?
A: Its activity change % (negative = inhibition) is 3.81% (inactive).

Q: For `ClCBr`, which activity change % (negative = inhibition) is on record?
A: Its activity change % (negative = inhibition) is 5.81% (inactive).

Q: For `COP(N)(=O)SC` (stereo not given), which activity change % (negative = inhibition) is on record?
A: The activity change % (negative = inhibition) was 12.1% (inactive) and -8.42% (inactive).

Q: With `CCS(=O)CCSP(=O)(OC)OC` (stereo not given) as the molecule, how does the activity change % (negative = inhibition) read?
A: Its activity change % (negative = inhibition) is -3.19% (inactive).

Q: `Clc1ccc2ccccc2c1` was tested. Which activity change % (negative = inhibition) did it give?
A: The activity change % (negative = inhibition) was -12% (inactive).
